Assay outcomes (PubChem)
Most compounds without a hit are left out; they make up all but 2.3% or so of the library.
M1 PAM parental: nonselective activator or artifact in parental CHO-K1 calcium assay. ATP EC20, Fluo-8 calcium fluorescence; 0% at ATP EC20, 100% at ATP max. activation, % at 3 µM. hit rate 0.02% among 360,000. AID 602247;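 active means activation above the run cutoff, the mean activation of all test compounds plus 3 SD, cut at about 40% in these data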;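 further: peak over basal fluorescence ratio in a 140 s read after ATP addition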
CHO-K1 Ca antag: counter-screen for M1 antagonists: effect in parental CHO-K1 cells; ATP-induced calcium, Fluo-8 fluorescence; inhibition, % at 3 µM; hit rate 0.6% among 360,000;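 active means inhibition above a per-plate cutoff, the plate's mean sample inhibition plus 3 SD, cut at about 24% in these data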
CHRM1 antagonist: antagonists of human M1 muscarinic receptor | inhibition, % at 3 µM | CHO-K1 hM1, Fluo-8 calcium fluorescence, ACh EC80 antagonist | hit rate 1.3% among 360,000 | AID 588852 | P11229;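 active means percent inhibition above its own plate's cutoff, namely the mean of that plate's compound wells plus 3 SD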;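 further: peak over basal fluorescence ratio during 140 s after agonist addition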
Target sequence (P11229 whole entry, looked up): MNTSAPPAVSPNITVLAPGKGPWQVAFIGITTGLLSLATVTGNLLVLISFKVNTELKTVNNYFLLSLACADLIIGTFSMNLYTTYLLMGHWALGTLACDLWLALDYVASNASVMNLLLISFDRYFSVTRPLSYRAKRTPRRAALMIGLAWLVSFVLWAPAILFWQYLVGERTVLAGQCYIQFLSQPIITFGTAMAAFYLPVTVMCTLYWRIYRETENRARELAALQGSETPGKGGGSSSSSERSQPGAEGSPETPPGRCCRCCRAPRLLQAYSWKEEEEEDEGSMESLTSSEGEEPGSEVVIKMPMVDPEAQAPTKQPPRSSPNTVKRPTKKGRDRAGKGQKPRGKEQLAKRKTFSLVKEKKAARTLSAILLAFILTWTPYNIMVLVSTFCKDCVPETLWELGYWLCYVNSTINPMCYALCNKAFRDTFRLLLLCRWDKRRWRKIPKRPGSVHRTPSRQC
M1 ag parental: nonselective activator or artifact in parental CHO-K1 cells; Fluo-8 calcium fluorescence; scaled to maximal ATP response, vehicle zero; activation, % at 3 µM; hit rate 0.48% among 360,000; in the data active means activation above about 15%;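 further: untransfected CHO-K1 host cells lacking M1 receptor as counterscreen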
CHRM1 agonist: agonists of human M1 muscarinic receptor; P11229; CHO-K1 hM1, Fluo-8 calcium fluorescence, agonist mode; 0% DMSO, 100% acetylcholine EC100; activation, % at 3 µM; hit rate 0.33% among 360,000; AID 588814;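 active means activation above the run's mean compound activation plus 3 SD, cut at about 16% in these data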;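 further: peak over basal fluorescence ratio within a 140 s kinetic read after compound addition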
CHRM1 PAM: positive allosteric modulators of human M1 muscarinic receptor | CHO-K1 hM1, Fluo-8 calcium fluorescence, ACh EC20; 0% = ACh EC20, 100% = maximal ACh | activation, % at 3 µM | hit rate 0.088% among 360,000 | AID 588819; in the data active means activation above about 19%, passing the limit was not always enough
Numbers stand for hits; - = inactive; . = not tested or not shown.

SMILES | M1 PAM parental | CHO-K1 Ca antag | CHRM1 antagonist | M1 ag parental | CHRM1 agonist | CHRM1 PAM
C/C(=N\OC(=O)c1c(-c2ccccc2Cl)noc1C)c1nccs1 | - | - | - | - | - | -
COc1ccc(NC(=O)CN(C)C(=O)c2ccc(NS(=O)(=O)c3cccc([N+](=O)[O-])c3)cc2)cc1 | - | 33 | - | - | - | -
CCOCCCn1c(=S)[nH]c2cc(C(=O)N3CCC(C(N)=O)CC3)ccc2c1=O | - | 25 | - | - | - | -
CN1CCC(OC(c2ccccc2)c2ccccc2)CC1 | - | - | 99.5 | - | - | -
CN(C)CCCN(Cc1ccccc1)C(=S)NCc1ccccc1 | - | - | - | - | - | -
O=c1[nH]c(=S)[nH]c2nc(-c3cccs3)cc(C(F)(F)F)c12 | - | - | - | - | - | -
Nc1nc(N)c(N=O)c(Nc2ccc(Cl)c(Cl)c2)n1 | 52.9 | - | . | - | . | .
Cc1ccsc1C1C(C#N)=C(N)N(N(C)C)C2=C1C(=O)CCC2 (stereo not given) | - | - | 39.1 | - | - | -
O=C(N/N=C/c1ccc(O)cc1)c1ccc(COc2cc(Cl)ccc2Cl)o1 | - | - | - | 15.5 | 35.7 | -
O=C(N/N=C/c1ccc(F)cc1)c1sccc1OCc1ccc(F)cc1 | 44.5 | - | - | - | - | -
C[C@H](CO)N1C[C@H](C)[C@@H](CN(C)S(=O)(=O)c2ccccc2)Oc2ccc(NC(=O)Cn3cnnn3)cc2C1=O | - | - | 34 | - | - | -
O=C(O)Cn1nnc(-c2ccc(OCc3ccccc3)cc2)n1 | - | - | - | - | - | -
Cc1cc(/C=N/n2cnnc2)c(C)n1-c1ccc(OCc2ccc(F)cc2)cc1 | - | - | 45.7 | - | - | -
COc1cccc(OCCSc2nc(N)cc(N)n2)c1 | - | 27 | - | - | - | -
CC(C)CC1C(=O)N(Cc2cn(Cc3ccco3)nn2)CCS(=O)(=O)N1Cc1ccc(-c2ccccc2)cc1 (stereo not given) | - | - | - | - | - | -
C[C@H](NC(=O)[C@@H]1CSC2c3ccccc3C(=O)N21)C(=O)NC1CCCC1 (stereo not given in full) | - | - | 27.4 | - | - | -
O=C(c1ccc(Cl)cc1)C1CCCN(Cc2cnn(-c3ccccc3)c2)C1 (stereo not given) | - | - | - | - | - | -
CN(CC1COc2ccccc2O1)C(=O)CSc1ncccn1 (stereo not given) | - | - | - | - | - | -
Cc1ccc(Nc2nc(N)nc(N)c2N=O)cc1Cl | - | - | . | 36.4 | . | .
CC(NC(=O)c1ccc(Cl)c(S(=O)(=O)N2CCCCCC2)c1)c1cccnc1 (stereo not given) | - | - | 37 | - | - | -
O=C(O)c1cccc(NC(=S)N/N=C/c2ccccc2OCc2ccc(Br)cc2)c1 | - | 27 | - | - | - | -
CCOC(=O)c1sc(NC(=O)Nc2ccc(Cl)cc2)cc1C | - | 46 | 52 | - | - | -
C=CCn1c(C(O)c2ccccc2)nc2ccccc21 (stereo not given) | - | - | - | - | - | -
Cc1ccc(S(=O)(=O)N2CCCCC2CCNC(=O)C(=O)NCC2CCCO2)cc1 (stereo not given) | - | - | - | - | - | -
CC1Sc2ccc(S(=O)(=O)N3CCC(C(=O)NCCc4ccccc4)CC3)cc2NC1=O (stereo not given) | - | - | - | - | - | -
SMILES | M1 PAM parental | CHO-K1 Ca antag | CHRM1 antagonist | M1 ag parental | CHRM1 agonist | CHRM1 PAM
CC(C)=CCN1CCN(Cc2cc(F)ccc2-n2nc(C)cc2C)CC1CCO (stereo not given) | - | - | - | - | - | -
Cc1nc(Nc2cc(F)ccc2C)c2nnn(Cc3ccccc3)c2n1 | - | - | - | - | - | -
CC(CCN1C(Nc2ccccc2)=NC[C@@H]1Cc1ccccc1)c1ccccc1 (stereo not given in full) | - | - | 37 | - | - | -
c1ccc2c(c1)CCc1ccccc1C2=C1CCNCC1 | - | - | 100 | - | - | -
O=C(c1ccc2c(c1)OCO2)C1CCCN(Cc2ccc3nsnc3c2)C1 (stereo not given) | - | - | 78 | - | - | -
COc1cccc(C(=O)c2c(C)c(CCC#N)n3ccccc23)c1 | - | - | - | 25 | - | -
CCOC(=O)C1C(=O)NC(c2ccccc2)=NC1c1ccc(O)c(OC)c1 (stereo not given) | - | - | - | - | - | -
C=C(C)COc1ccc(-c2n[nH]c(C)c2-c2ccc(OC)c(OC)c2)c(O)c1 | - | 55.3 | - | - | - | -
COc1ccc(C(=O)C2CCCN(C3Cc4ccccc4C3)C2)cc1OC (stereo not given) | - | - | 90 | - | - | -
Cc1cc2ccccc2cc1C(=O)c1ccccc1 | - | - | - | - | - | 27.6
CCOCCn1c(CN2CCN(C)CC2)nc2c1c(=O)n(C)c(=O)n2C | - | - | - | - | - | 29
Cn1c(=O)[nH]c2c(nc(-c3ccc(Cl)cc3)n2C)c1=O | - | 29 | - | - | - | -
CCc1ccc(NC(=O)CSc2nc3ccccc3c(=O)n2CCCN2CCC(C)CC2)cc1 | - | - | - | - | - | -
COc1ccc(NC(=O)c2ccccc2Oc2ccccc2)c(OC)c1 | - | - | - | - | - | -
O=C(Nc1ccc(Cl)c(Cl)c1)OCc1cccnc1 | - | 26.8 | 32.6 | - | - | -
CCn1c(C)nc2c(C)[n+](CC(=O)c3ccc(Br)cc3)ccc21 | - | 24 | - | - | - | -
CCCN1CCC(=O)N([C@H](CSc2ccccc2)c2ccccc2)CC1 | - | - | - | - | - | -
O=C(CNCCO)N1N=C(c2cccs2)CC1c1cccs1 (stereo not given) | - | - | - | - | - | -
CN1CCN(CC#CCC(O)(c2ccccc2)C2CCCC2)CC1 (stereo not given) | - | - | 34 | - | - | -
Cc1cc(C(=O)Nc2ccc(Nc3ccccc3)cc2)ccc1[N+](=O)[O-] | - | - | - | - | - | -
CNC(=O)C(=O)NCC1OCCN1S(=O)(=O)c1ccc(C)cc1 (stereo not given) | - | - | - | - | - | -
CCS(=O)(=O)N1Cc2ccccc2CC1C(=O)N(C)Cc1ccc(OC)c(F)c1 (stereo not given) | - | - | - | - | - | -
Cc1onc(-c2ccccc2)c1C(=O)NNC(=S)NC(=O)/C=C/c1ccccc1 | - | - | - | 21 | 40 | -
COc1cccc(-c2cnc(C(O)c3ccc(-c4ccccc4)cc3)[nH]2)c1 (stereo not given) | - | - | - | - | - | -
Cc1ccc(C(=O)Cn2cnc3ccccc3c2=O)cc1 | - | - | - | - | - | -
Cc1cccc(NC(=O)C(C)N2C(=O)c3ccccc3S2(=O)=O)n1 (stereo not given) | - | 28 | 28 | - | - | -
C=CCc1cc(Cl)ccc1OCCCNCCO | - | - | - | - | - | -
